# Test results reported in PubChem BioAssay (NCATS).
# Inconclusive results are not listed. The source made the active and inactive calls. Calls come from the whole dose curve; as a rule, active = well fitted cell-killing curve with a large enough effect; inconclusive = small, poorly fitted or top-dose-only effect, or effect the other way; inactive = flat fitted curve, though single readings scatter.
# System: JEG-3
# Experiment: Primary qHTS to identify gynecologic anti-cancer compounds using libraries of approved drugs and bioactive compounds (AID 1345084); note: nearly all actives have a fitted effect of over 55% in size
# Conditions: Gynecologic cancer cell panel viability, ATPlite luminescence, 48 h; series mostly up to 57.5 µM; activity change, negative = cytotoxicity: at the top concentration
# Procedure, shortened: (§1)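 Cytotoxicity screen measuring ATP content by luciferase luminescence. Each compound is applied at five concentrations for 48 h at 37 C with 5% CO2.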
# % is set by controls: 0 for no effect and ±100 for the full control effect; potency is the fitted concentration of half-maximal effect.
row,Compound,"activity change, negative = cytotoxicity"
1,NCC(=O)O,21.3% [at 25.3 µM] (inactive)
2,Cc1c(N)cccc1C(F)(F)F,4.57% (inactive)
3,O=C(O)CCC(=O)OC[C@@H](NC(=O)C(Cl)Cl)[C@H](O)c1ccc([N+](=O)[O-])cc1,0.979% (inactive)
4,O=C(COCCOCCOCC(=O)Nc1c(I)cc(I)c(C(=O)O)c1I)Nc1c(I)cc(I)c(C(=O)O)c1I,2.27% (inactive)
5,CC(=O)[C@@]1(O)CC[C@H]2[C@@H]3C[C@H](C)C4=CC(=O)CC[C@]4(C)[C@H]3CC[C@@]21C,3.3% (inactive)
6,CCN(CC)CC(=O)OCC(=O)[C@@]1(O)CC[C@H]2[C@@H]3CCC4=CC(=O)CC[C@]4(C)[C@H]3[C@@H](O)C[C@@]21C,1.37% (inactive)
7,C[C@@]12CCC[C@H]1[C@@H]1CC[C@H]3C[C@@H](O)CC[C@]3(C)[C@H]1CC2,-1.02% (inactive)
8,CCCCC(CC)COC(=O)c1ccccc1C(=O)O (centres undefined),6.79% [at 116 µM] (inactive)
9,N=C(N)c1ccc(OCCCOc2ccc(C(=N)N)cc2)cc1,18.6% (inactive)
10,CC(C)(C)CC(=O)OCC(=O)[C@@]1(O)CC[C@H]2[C@@H]3CCC4=CC(=O)C=C[C@]4(C)[C@H]3[C@@H](O)C[C@@]21C,17.4% (inactive)
11,CN=C(N)NC(=O)Nc1c(C)cccc1C,9.65% (inactive)
12,CO[C@@H]1[C@@H](O[C@@H]2O[C@H](C)[C@@H](O[C@H]3C[C@@](C)(O)[C@@H](O)[C@H](C)O3)[C@H](N(C)C)[C@H]2O)[C@@H](CC=O)C[C@@H](C)[C@@H](O[C@@H]2CC[C@H](N(C)C)[C@@H](C)O2)/C=C/C=C/C[C@@H](C)OC(=O)C[C@H]1OC(C)=O,8.55% (inactive)
13,CN(C)CCOC(c1ccccc1)c1ccc(Br)cc1 (centres undefined),-8.95% (inactive)
14,O=C(CCCCC(=O)Nc1c(I)cc(I)c(C(=O)O)c1I)Nc1c(I)cc(I)c(C(=O)O)c1I,-3.68% (inactive)
15,OC[C@]1(O)OC[C@@H](O)[C@H](O)[C@@H]1O,-8.99% (inactive)
16,CN1CCC(=C2c3ccccc3CCc3cccnc32)CC1,-0.65% (inactive)
17,CN1Cc2cc(C(=O)N3CCC(C4CCNCC4)CC3)ccc2NC(CC(=O)O)C1=O (centres undefined),-6.16% (inactive)
18,Nc1c(I)cc(I)c(C(=O)N(CCC(=O)O)c2ccccc2)c1I,7.65% (inactive)
19,Cc1ccccc1N1CCN(CCc2nnc3n2CCCC3)CC1,-0.306% (inactive)

row,Compound,"activity change, negative = cytotoxicity"
1,O=C(NO)c1ccccc1,-5.74% [at 116 µM] (inactive)
2,Cc1ccc2ccc(Cl)cc2n1,-1.1% (inactive)
3,Cc1ncc(CO)c(CO)c1O,-3.24% (inactive)
4,O=C1CC2(CCCC2)CC(=O)N1CCNCC1COc2ccccc2O1 (centres undefined),-2.84% (inactive)
5,CC(=O)OCC[N+](C)(C)C,-2.65% (inactive)
6,Oc1ccccc1,-7.93% (inactive)
7,c1ccc(C(O[C@H]2CCCN(CCc3ccc4c(c3)OCO4)C2)c2ccccc2)cc1,3.15% (inactive)
8,CCCCC(=O)OCC(=O)[C@H]1[C@H](C)C[C@H]2[C@@H]3C[C@H](F)C4=CC(=O)C=C[C@]4(C)[C@@]3(F)[C@@H](O)C[C@@]21C,7.87% (inactive)
9,O=C(OCC(O)CO)c1ccccc1Nc1ccnc2c(C(F)(F)F)cccc12 (centres undefined),1.8% (inactive)
10,CN1C(CSCC(F)(F)F)Nc2cc(Cl)c(S(N)(=O)=O)cc2S1(=O)=O (centres undefined),1.41% (inactive)
11,COc1cc(C=O)ccc1O,-8.95% (inactive)
12,O=C(O)/C=C(\CC(=O)O)C(=O)O,10.4% (inactive)
13,O=C(CCCCCCCCC#CI)Oc1ccccc1,4.44% (inactive)
14,NC(=O)COCCN1CCN(C(c2ccccc2)c2ccc(Cl)cc2)CC1 (centres undefined),0.884% (inactive)
15,COC(=O)C1=C(C)NC(COC(N)=O)=C(C(=O)OC(C)C)C1c1cccc(Cl)c1Cl (centres undefined),-4.58% (inactive)
16,CC(=O)OCC(=O)[C@@]1(O)[C@H](OC(C)=O)C[C@H]2[C@@H]3CCC4=CC(=O)C=C[C@]4(C)[C@@]3(F)[C@@H](O)C[C@@]21C,-1.46% (inactive)
17,O=C(c1ccccc1)c1ccccc1,-19% (inactive)
18,C[C@H]1C[C@@H]2[C@H]([C@@H](O)C[C@@]3(C)[C@H]2CC[C@]3(O)C(=O)CO)[C@@]2(C)C=CC(=O)C=C12,-3.75% (inactive)

# System: OV90
# Experiment: as above
# Conditions: Gynecologic cancer cell panel viability, ATPlite luminescence, 48 h; series mostly up to 57.5 µM; activity change, negative = cytotoxicity: at the top concentration
# Procedure, shortened: as §1
Compound,"activity change, negative = cytotoxicity",Potency
NCC(=O)O,1.43% [at 25.3 µM] (inactive),
Cc1c(N)cccc1C(F)(F)F,1.4% (inactive),
O=C(O)CCC(=O)OC[C@@H](NC(=O)C(Cl)Cl)[C@H](O)c1ccc([N+](=O)[O-])cc1,-16.7% (inactive),
O=C(COCCOCCOCC(=O)Nc1c(I)cc(I)c(C(=O)O)c1I)Nc1c(I)cc(I)c(C(=O)O)c1I,4.17% (inactive),
CC(=O)[C@@]1(O)CC[C@H]2[C@@H]3C[C@H](C)C4=CC(=O)CC[C@]4(C)[C@H]3CC[C@@]21C,-0.277% (inactive),
CCN(CC)CC(=O)OCC(=O)[C@@]1(O)CC[C@H]2[C@@H]3CCC4=CC(=O)CC[C@]4(C)[C@H]3[C@@H](O)C[C@@]21C,-5.01% (inactive),
C[C@@]12CCC[C@H]1[C@@H]1CC[C@H]3C[C@@H](O)CC[C@]3(C)[C@H]1CC2,19.6% (inactive),
CCCCC(CC)COC(=O)c1ccccc1C(=O)O (centres undefined),15.5% [at 116 µM] (inactive),
N=C(N)c1ccc(OCCCOc2ccc(C(=N)N)cc2)cc1,1.22% (inactive),
CC(C)(C)CC(=O)OCC(=O)[C@@]1(O)CC[C@H]2[C@@H]3CCC4=CC(=O)C=C[C@]4(C)[C@H]3[C@@H](O)C[C@@]21C,5.07% (inactive),
CN=C(N)NC(=O)Nc1c(C)cccc1C,6.65% (inactive),
CO[C@@H]1[C@@H](O[C@@H]2O[C@H](C)[C@@H](O[C@H]3C[C@@](C)(O)[C@@H](O)[C@H](C)O3)[C@H](N(C)C)[C@H]2O)[C@@H](CC=O)C[C@@H](C)[C@@H](O[C@@H]2CC[C@H](N(C)C)[C@@H](C)O2)/C=C/C=C/C[C@@H](C)OC(=O)C[C@H]1OC(C)=O,-14.8% (inactive),
CN(C)CCOC(c1ccccc1)c1ccc(Br)cc1 (centres undefined),,12.6 µM (active)
O=C(CCCCC(=O)Nc1c(I)cc(I)c(C(=O)O)c1I)Nc1c(I)cc(I)c(C(=O)O)c1I,-1.98% (inactive),
OC[C@]1(O)OC[C@@H](O)[C@H](O)[C@@H]1O,-6.8% (inactive),
CN1CCC(=C2c3ccccc3CCc3cccnc32)CC1,-20.3% (inactive),
CN1Cc2cc(C(=O)N3CCC(C4CCNCC4)CC3)ccc2NC(CC(=O)O)C1=O (centres undefined),-21.3% (inactive),
Nc1c(I)cc(I)c(C(=O)N(CCC(=O)O)c2ccccc2)c1I,4.78% (inactive),
Cc1ccccc1N1CCN(CCc2nnc3n2CCCC3)CC1,11% (inactive),

Compound,"activity change, negative = cytotoxicity",Potency
O=C(NO)c1ccccc1,1.68% [at 116 µM] (inactive),
Cc1ccc2ccc(Cl)cc2n1,13.9% (inactive),
Cc1ncc(CO)c(CO)c1O,18.7% (inactive),
O=C1CC2(CCCC2)CC(=O)N1CCNCC1COc2ccccc2O1 (centres undefined),12.4% (inactive),
CC(=O)OCC[N+](C)(C)C,-26.3% (inactive),
Oc1ccccc1,3.57% (inactive),
c1ccc(C(O[C@H]2CCCN(CCc3ccc4c(c3)OCO4)C2)c2ccccc2)cc1,-11.6% (inactive),
CCCCC(=O)OCC(=O)[C@H]1[C@H](C)C[C@H]2[C@@H]3C[C@H](F)C4=CC(=O)C=C[C@]4(C)[C@@]3(F)[C@@H](O)C[C@@]21C,12.1% (inactive),
O=C(OCC(O)CO)c1ccccc1Nc1ccnc2c(C(F)(F)F)cccc12 (centres undefined),7.22% (inactive),
CN1C(CSCC(F)(F)F)Nc2cc(Cl)c(S(N)(=O)=O)cc2S1(=O)=O (centres undefined),-3.93% (inactive),
COc1cc(C=O)ccc1O,-1.72% (inactive),
O=C(O)/C=C(\CC(=O)O)C(=O)O,17.7% (inactive),
O=C(CCCCCCCCC#CI)Oc1ccccc1,8.53% (inactive),
NC(=O)COCCN1CCN(C(c2ccccc2)c2ccc(Cl)cc2)CC1 (centres undefined),4.72% (inactive),
COC(=O)C1=C(C)NC(COC(N)=O)=C(C(=O)OC(C)C)C1c1cccc(Cl)c1Cl (centres undefined),-8.14% (inactive),
CC(=O)OCC(=O)[C@@]1(O)[C@H](OC(C)=O)C[C@H]2[C@@H]3CCC4=CC(=O)C=C[C@]4(C)[C@@]3(F)[C@@H](O)C[C@@]21C,-25.4% (inactive),
O=C(c1ccccc1)c1ccccc1,15% (inactive),
C[C@H]1C[C@@H]2[C@H]([C@@H](O)C[C@@]3(C)[C@H]2CC[C@]3(O)C(=O)CO)[C@@]2(C)C=CC(=O)C=C12,4.46% (inactive),
